Data taken from PubChem BioAssay (Tox21).
Records with an inconclusive call do not appear. Activity calls are given as the source filed them. The call rests on the fitted dose curve; in most records, active means well fitted cell-killing curve with a large enough effect in the repeat runs; inconclusive means weak or mixed curves, or effect the other way; inactive means flat fitted curve, though single readings scatter.

Assay: qHTS RealTime-Glo MT Cell Viability Assay in HEK293 cells - 0 hour (AID 1224880); further: top concentration of the series differs between compounds; nearly all actives have a fitted effect of over 45% in size
Conditions: RealTime-Glo luminescence; series mostly up to 76.8 µM
Excerpt: U.S. Tox21 Program National Center for Advancing Translational Sciences [NCATS] NIH Chemical Genomics Center [NCGC] U.S. Environmental Protection Agency [EPA] National Institutes of Environmental Health Sciences [NIEHS] National Toxicology Program [NTP] U.S. Food and Drug Administration [FDA] Tox21 Assay Overview: Measure of cell viability is critical in the cell-base assay. Analysis of cell viability is necessary for the characterization of cell responses to cytotoxic drugs and environmental stress. A RealTime-Glo MT Cell Viability Assay to monitor cell viability in real time of continues cell culture during 40 hours of compound treatment was used to screen Tox21 10K library compounds in Hek293 cells. The RealTime-Glo MT Cell Viability Assay is a nonlytic, homogeneous, bioluminescent method to measure cell viability in real time using a simple, plate-based method. The assay involves adding NanoLuc luciferase and a cell-permeant prosubstrate to cells in culture. Viable cells reduce the proprietary prosubstrate to generate a substrate for NanoLuc luciferase. This substrate diffuses from cells into the surrounding culture medium, where it is rapidly used by the NanoLuc Enzyme to produce a luminescent signal. The signal correlates with the number of viable cells, making the assay well suited for cytotoxicity studies.
Tox21 Assay Protocol Summary: The mixture of Hek293 cell suspension and reagents were dispensed at 600cells/6 ul/well in 1536-well tissue culture treated black solid bottom plates using a Multidrop dispenser. After the assay plates were incubated at a 37 C/5% CO2 incubator for 5 hours, 23 nL of compounds dissolved in DMSO, positive and negative controls was transferred to the assay plate by a pintool work station. The plates were incubated at 37 C for 40 hours. The luminescence intensity were measured at 0h, 8h, 16h, 24h, 32h and 40h time points using ViewLux plate reader during compound treatment.
On the % scale 0 is the no-effect control and ±100 the full control effect.

| SMILES | outcome | activity change, negative = cytotoxicity |
| --- | --- | --- |
| CCC1Nc2cc(Cl)c(S(N)(=O)=O)cc2S(=O)(=O)N1 (stereo not given) | inactive | – |
| CCCCCCCCCCCCC | inactive | – |
| CCc1nccnc1C | inactive | – |
| c1ccccc1 | inactive | – |
| Nc1nc(=O)n([C@@H]2O[C@H](CO)[C@@H](O)[C@@H]2F)cc1I | inactive | – |
| OC(CCN1CCCCC1)(c1ccccc1)c1ccccc1 | inactive | – |
| O=C(O)Cc1cccc(-c2cc(CCCCCCc3ccc(O[C@H]4O[C@H](CO)[C@@H](O)[C@H](O)[C@@H]4O)c(-c4cccc(CC(=O)O)c4)c3)ccc2O[C@H]2O[C@H](CO)[C@@H](O)[C@H](O)[C@@H]2O)c1 | – | 3.85% [at 0.29 µM] (inactive) |
| Cc1nc2ccccc2c(=O)o1 | inactive | – |
| CCCCCCCCC(=O)OCC | inactive | – |
| C=CC(C)(O)CC/C=C(\C)CC (stereo not given) | inactive | – |
| Cc1c(C(C)C)c(=O)n(-c2ccccc2)n1C | inactive | – |
| O=C(c1ccc2c(c1)C(=O)OC2=O)c1ccc2c(c1)C(=O)OC2=O | inactive | – |
| C1=CCC(c2ccccc2)CC1 (stereo not given) | inactive | – |
| CCCCCC1Nc2cc(C(F)(F)F)c(S(N)(=O)=O)cc2S(=O)(=O)N1 (stereo not given) | inactive | – |
| CCCCC(=O)N(C)C | inactive | – |
| O=C1OC(=O)c2ccccc21 | inactive | – |
| O=S(=O)(O)CCO | inactive | – |
| CC(C)C(=O)c1ccccc1 | inactive | – |
| O=C1CC[C@H](C(=O)N2CCCCC2)N1 | inactive | – |
| C=C[C@@H](C)CCC=C(C)C | inactive | – |

| SMILES | outcome | activity change, negative = cytotoxicity |
| --- | --- | --- |
| CCCCCCCCCCCCC1CO1 (stereo not given) | inactive | – |
| CC(C)CCO | inactive | – |
| C=CCOCC(CO)(COCC=C)COCC=C | inactive | – |
| O=C1NC2NC(=O)NC2N1 (stereo not given) | inactive | – |
| CCC(=O)OCCC(C)CCC=C(C)C (stereo not given) | inactive | – |
| CC(=O)/C=C/c1ccco1 | inactive | – |
| Nc1ccc(C(=O)OCC(O)CO)cc1 (stereo not given) | inactive | – |
| NC(=O)NC(=O)Cc1ccccc1 | inactive | – |
| CC1=NN(c2ccc(S(=O)(=O)O)cc2)C(=O)C1N=Nc1ccccc1 (stereo not given) | inactive | – |
| CCCO | inactive | – |
| Cc1cccc(C(=O)O)c1[N+](=O)[O-] | inactive | – |
| c1ccc(CNc2ncnc3nc[nH]c23)cc1 | inactive | – |
| F[Si-2](F)(F)(F)(F)F | inactive | – |
| NS(=O)(=O)c1cc2c(cc1Cl)NC(CC1CCCC1)NS2(=O)=O (stereo not given) | inactive | – |
| Cc1ccc2c(c1)c1c3n2CCNC3CCC1 (stereo not given) | inactive | – |
| CNC(=O)NC | inactive | – |
| Cc1oc(=O)oc1CN1CCN(c2cc3c(cc2F)c(=O)c(C(=O)O)c2n3C(C)S2)CC1 (stereo not given) | inactive | – |
| CNC(=O)C(c1ccccc1)c1ccccc1 | inactive | – |
| CCNC(=O)NCCCOc1cccc(CN2CCCCC2)c1 | inactive | – |
| CN[C@@H]1[C@H](O)[C@H](NC)[C@H]2O[C@@]3(O)C(=O)C[C@@H](C)O[C@H]3O[C@@H]2[C@H]1O | inactive | – |
